Source: PubChem BioAssay AID1159580 (chemical genetic matrix, 2015)
In all, about 5,500 compounds went through this assay and about 2,000 (36%) were called active. Inconclusive results (about 18%) are left out. Cut-off read from the data, not from the text of the source: active = normalized growth mostly below about 0.91 (no sharp cut-off); inconclusive = no clear call, values can overlap the other calls; inactive = mostly above about 0.92. The list shows a part of the results.

Experiment: chemical genetic growth profiling, strain panel (AID 1159580);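 note: tested at 20 µM; growth read once vehicle control cultures reached saturation at 30 °C; 1 = growth at the plate median or of vehicle wells; lower values mean less growth of the strain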
Details: S. cerevisiae deletion strains, growth OD

Measured: normalized growth

C=C1CCC2[C@](C)(CO)[C@H](O)CC[C@@]2(C)[C@@H]1C/C=C1/C(=O)OC[C@H]1O (some centres undefined)
inactive: locus YAL013W, strain DEP1, hits give low values 1.01 | locus YAL021C, strain ccr4, hits give low values 0.993 | locus YAL026C, strain drs2, hits give low values 0.992 | locus YAL030W, strain snc1, hits give low values 0.996 | locus YBL061C, strain skt5, hits give low values 1 | locus YBR009C, strain hhf1, hits give low values 1.02 | locus YBR021W, strain FUR4, hits give low values 1 | locus YBR023C, strain chs3, hits give low values 0.999 | locus YBR171W, strain sec66, hits give low values 0.978 | locus YBR229C, strain ROT2, hits give low values 1.01 | locus YBR231C, strain swc5, hits give low values 0.996 | locus YBR279W, strain paf1, hits give low values 1 | locus YCL011C, strain gbp2, hits give low values 0.985 | locus YCL016C, strain dcc1, hits give low values 0.998 | locus YCL029C, strain bik1, hits give low values 1.03 | locus YCL069W, strain vba3, hits give low values 1.01 | locus YCR088W, strain abp1, hits give low values 1 | locus YDL005C, strain med2, hits give low values 0.961 | locus YDL035C, strain GPR1, hits give low values 1.02 | locus YDL040C, strain nat1, hits give low values 0.995 | locus YDL074C, strain BRE1, hits give low values 1.06 | locus YDL101C, strain DUN1, hits give low values 1.02 | locus YDL185W, strain tfp1, hits give low values 1.03 | locus YDL192W, strain arf1, hits give low values 1.02 | locus YDR001C, strain nth1, hits give low values 0.988 | locus YDR069C, strain doa4, hits give low values 0.992 | locus YDR101C, strain arx1, hits give low values 1.01 | locus YDR137W, strain rgp1, hits give low values 0.995 | locus YDR159W, strain sac3, hits give low values 1.04 | locus YDR162C, strain NBP2, hits give low values 1.04 | locus YDR195W, strain ref2 0.949 | locus YDR297W, strain sur2, hits give low values 1 | locus YDR318W, strain mcm21, hits give low values 1.05 | locus YDR334W, strain swr1, hits give low values 0.987 | locus YDR335W, strain msn5, hits give low values 0.986 | locus YDR388W, hits give low values 1.01 | locus YDR392W, strain spt3, hits give low values 0.998 | locus YDR502C, strain sam2, hits give low values 1.05 | locus YEL003W, strain gim4, hits give low values 0.995 | locus YEL037C, strain rad23, hits give low values 0.999 | locus YEL061C, strain CIN8 (second series), hits give low values 0.99 | locus YEL061C, strain CIN8, hits give low values 1.01 | locus YER015W, strain faa2, hits give low values 0.994 | locus YER016W, strain bim1, hits give low values 0.978 | locus YER110C, hits give low values 1.02 | locus YER111C, strain swi4, hits give low values 0.988 | locus YER155C, strain BEM2 (second series), hits give low values 0.995 | locus YER155C, strain BEM2, hits give low values 1.02 | locus YER167W, strain BCK2, hits give low values 1.01 | locus YFR010W, strain ubp6, hits give low values 1.02 | locus YGL078C, strain dbp3, hits give low values 1.03 | locus YGL086W, strain mad1, hits give low values 1.01 | locus YGL167C, strain pmr1, hits give low values 0.992 | locus YGL173C, strain kem1, hits give low values 1.01 | locus YGL227W, strain vid30, hits give low values 0.991 | locus YGL240W, strain doc1, hits give low values 0.999 | locus YGL248W, strain PDE1, hits give low values 1.03 | locus YGL253W, strain hxk2, hits give low values 0.971 | locus YGR078C, strain PAC10, hits give low values 1.03 | locus YGR135W, strain pre9, hits give low values 1.05 | locus YGR252W, strain gcn5, hits give low values 1.01 | locus YHR013C, strain ard1, hits give low values 0.983 | locus YHR027C, strain rpn1, hits give low values 0.976 | locus YHR079C, strain IRE1 (second series), hits give low values 1.03 | locus YHR094C, strain hxt1, hits give low values 1.02 | locus YHR129C, strain ARP1, hits give low values 1.01 | locus YHR142W, strain chs7, hits give low values 0.976 | locus YHR200W, strain rpn10, hits give low values 1.03 | locus YIL066C, strain RNR3, hits give low values 1.02 | locus YIL073C, strain SPO22, hits give low values 1.11 | locus YIL125W, strain kgd1, hits give low values 1.03 | locus YIR030C, strain dcg1, hits give low values 1.03 | locus YJL092W, strain hpr5, hits give low values 0.985 | locus YJL095W, strain BCK1 (second series), hits give low values 0.982 | locus YJL095W, strain BCK1, hits give low values 1.05 | locus YJL115W, strain asf1, hits give low values 0.955 | locus YJL129C, strain trk1, hits give low values 0.982 | locus YJL134W, strain LCB3, hits give low values 1.01 | locus YJL154C, strain vps35, hits give low values 0.984 | locus YJL164C, strain tpk1, hits give low values 1.01 | locus YJL166W, strain qcr8, hits give low values 0.987 | locus YJL168C, strain set2, hits give low values 1.02 | locus YJL187C, strain SWE1 (second series), hits give low values 1.02 | locus YJL187C, strain SWE1, hits give low values 0.996 | locus YJR043C, strain POL32, hits give low values 1.02 | locus YKL009W, strain mrt4, hits give low values 1.02 | locus YKL068W, hits give low values 1.02 | locus YKL085W, strain MDH1 (second series), hits give low values 1.03 | locus YKL085W, strain MDH1, hits give low values 1.03 | locus YKL160W, strain elf1, hits give low values 0.995 | locus YKL190W, strain CNB1, hits give low values 1.01 | locus YKR001C, strain vps1, hits give low values 1.07 | locus YKR026C, strain gcn3, hits give low values 0.999 | locus YKR091W, strain srl3, hits give low values 0.979 | locus YLL001W, strain dnm1, hits give low values 1.01 | locus YLL026W, hits give low values 0.993 | locus YLL041C, strain sdh2, hits give low values 1.02 | locus YLR027C, strain aat2, hits give low values 1 | locus YLR039C, strain RIC1, hits give low values 1.09 | locus YLR058C, strain SHM2, hits give low values 1.04 | locus YLR102C, strain apc9, hits give low values 1.02 | locus YLR221C, strain rsa3, hits give low values 1.04 | locus YLR258W, strain gsy2, hits give low values 1.01 | locus YLR262C, strain YPT6 (second series), hits give low values 0.975 | locus YLR268W, strain sec22, hits give low values 1.04 | locus YLR320W, strain mms22, hits give low values 1.04 | locus YLR330W, strain CHS5, hits give low values 1.02 | locus YLR342W, strain FKS1, hits give low values 1.02 | locus YLR357W, strain rsc2, hits give low values 0.979 | locus YLR370C, strain arc18, hits give low values 0.972 | locus YLR371W, strain rom2, hits give low values 1.02 | locus YLR384C, strain iki3, hits give low values 0.993 | locus YLR418C, strain cdc73, hits give low values 1.07 | locus YML016C, strain PPZ1, hits give low values 1.01 | locus YML032C, strain rad52, hits give low values 1.03 | locus YML120C, strain ndi1, hits give low values 1 | locus YML124C, strain tub3, hits give low values 1.03 | locus YMR058W, strain fet3, hits give low values 0.977 | locus YMR078C, strain ctf18, hits give low values 1.03 | locus YMR125W, strain sto1, hits give low values 0.98 | locus YMR129W, hits give low values 0.98 | locus YMR205C, strain PFK2, hits give low values 0.995 | locus YMR223W, strain ubp8, hits give low values 1.03 | locus YMR231W, strain pep5, hits give low values 0.997 | locus YMR307W, strain GAS1, hits give low values 0.967 | locus YNL067W, strain RPL9B, hits give low values 1.02 | locus YNL071W, strain lat1, hits give low values 1 | locus YNL209W, strain ssb2, hits give low values 0.987 | locus YNL233W, strain BNI4, hits give low values 1.02 | locus YNL248C, strain rpa49, hits give low values 0.979 | locus YNL250W, strain rad50, hits give low values 1.04 | locus YNL271C, strain bni1, hits give low values 1.03 | locus YNL298W, strain CLA4, hits give low values 1.03 | locus YNL307C, strain MCK1, hits give low values 1.04 | locus YNL322C, strain KRE1 (second series), hits give low values 0.977 | locus YNR049C, strain mso1, hits give low values 0.974 | locus YNR052C, strain pop2, hits give low values 1.03 | locus YOL006C, strain TOP1, hits give low values 1.07 | locus YOL012C, strain htz1 1.13 | locus YOL147C, strain pex11, hits give low values 1.04 | locus YOR001W, strain rrp6, hits give low values 1.01 | locus YOR061W, strain CKA2, hits give low values 1.02 | locus YOR069W, strain VPS5, hits give low values 1.01 | locus YOR070C, strain gyp1, hits give low values 1.01 | locus YOR080W, strain dia2, hits give low values 0.966 | locus YOR083W, strain WHI5, hits give low values 1 | locus YOR106W, strain vam3, hits give low values 0.986 | locus YOR136W, strain idh2, hits give low values 1.04 | locus YOR144C, strain elg1, hits give low values 1.03 | locus YOR184W, strain ser1, hits give low values 1.05 | locus YOR265W, strain rbl2, hits give low values 0.993 | locus YOR270C, strain vph1, hits give low values 1.02 | locus YOR290C, strain snf2, hits give low values 0.966 | locus YOR316C, strain cot1, hits give low values 1.03 | locus YPL051W, strain arl3, hits give low values 0.986 | locus YPL078C, strain atp4, hits give low values 0.982 | locus YPL106C, strain sse1, hits give low values 1 | locus YPL240C, strain hsp82, hits give low values 0.998 | locus YPL241C, strain CIN2, hits give low values 1.01 | locus YPR119W, strain clb2, hits give low values 1.02 | locus YPR141C, strain kar3, hits give low values 1.01 | locus YPR163C, strain tif3, hits give low values 1.04 | locus YPR167C, strain met16, hits give low values 1.03 | strain wtn01, hits give low values 1.02
